For experiment [1], the target named is T1, Aspartate--tRNA(Asp/Asn) ligase (Mycobacterium tuberculosis (strain ATCC 25618 / H37Rv)) (UniProt P9WFW3). Note: in the data most compounds retested in dose-response had high values.
T1 sequence (whole entry): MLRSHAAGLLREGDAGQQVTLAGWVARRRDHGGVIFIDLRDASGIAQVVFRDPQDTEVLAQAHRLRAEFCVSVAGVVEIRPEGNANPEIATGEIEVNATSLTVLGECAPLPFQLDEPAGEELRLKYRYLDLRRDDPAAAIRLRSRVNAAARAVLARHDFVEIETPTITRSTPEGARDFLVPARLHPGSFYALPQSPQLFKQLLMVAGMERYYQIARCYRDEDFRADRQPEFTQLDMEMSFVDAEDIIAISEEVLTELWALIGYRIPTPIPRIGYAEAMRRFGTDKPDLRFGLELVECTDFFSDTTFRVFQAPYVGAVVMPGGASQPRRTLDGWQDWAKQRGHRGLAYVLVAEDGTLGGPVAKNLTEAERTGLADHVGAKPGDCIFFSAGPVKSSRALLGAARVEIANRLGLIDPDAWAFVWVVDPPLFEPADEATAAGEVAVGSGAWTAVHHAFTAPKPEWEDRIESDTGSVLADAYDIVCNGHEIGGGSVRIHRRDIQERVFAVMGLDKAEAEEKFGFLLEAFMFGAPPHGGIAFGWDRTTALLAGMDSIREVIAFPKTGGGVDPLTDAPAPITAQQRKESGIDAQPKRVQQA
Put plainly: Assay for Asp RNA synthetase-1 from Mycobacterium tuberculosis. The experiment is classed as functional. Further details: scale not given: direction of the effect not stated beside the values. The conditions noted are these: 30 µM.

For experiment [2], the target named is Shiga toxin 2 (Escherichia coli O157:H7) (UniProt P09385+P09386). Put plainly: E. coli 0.157:H7 Shiga Toxin SOP - stx2 screening assay. It is filed as functional. Further details: scale not given: direction of the effect not stated beside the values. The conditions noted are these: 30 µM.

The values below come from ChEMBL document CHEMBL3988442, “University of Dundee, Small-Polar-MMV Screening Library” (2021).

Molecules are shown by their SMILES.

As for `CC1CCN(CCCNS(=O)(=O)c2cccc(F)c2)CC1`, the Percent Effect is 11.5% in experiment [1] and -61.6% in experiment [2].
In the same order, the values of `COc1c(C2CCCN2Cc2cc(C)no2)c(C)nn1C` (centres undefined) are 3.61% and 18.1%.
Take `Cc1nn(C)c2c(N3CCN(C(=O)NC4CCCCC4)CC3)ncnc12`: the Percent Effect in experiment [1] was -5.2%; in experiment [2], -44.8%.
As for `O=C(CCc1ccccc1)N1CCC(N2CCNC2=O)CC1`, the Percent Effect worked out at 1.87% in experiment [1] and 26% in experiment [2].
As to `CC1(C)OCC(CNC(=O)c2cnn(-c3ccc(Cl)cc3)c2N)O1` (centres undefined), the Percent Effect in experiment [1] was 2.4%; in experiment [2] it was 47.4%.
For `Cc1nc(C)n(CC2CCCN2Cc2cc(C)on2)n1` (centres undefined), the Percent Effect in experiment [1] stood at 8.96%; in experiment [2] it was 8.12%.
In the same order, the values of `CC(NC(=O)CSCC#N)c1ccccc1` (centres undefined) are 2.98% and 13.3%.
In the same order, the values of `COC(=O)c1cccc(NC(=O)CN2CCN(S(C)(=O)=O)CC2)c1` are 1.93% and 10.4%.
On to `COc1ccc(C(C(=O)O)N2CCCN(C3CCCC3)CC2)cc1OC` (centres undefined), for which the Percent Effect in experiment [1] was 0.804%; in experiment [2] it was -25.6%.
Turning to `CCN1CCOC(CNCc2ccccc2OCC(=O)N(C)C)C1` (centres undefined), the Percent Effect was -4.95% in experiment [1] and 21.6% in experiment [2].
On to `CC(C)CCN1CCN(Cc2nc(C3CC3)no2)CC1`, for which the results for the Percent Effect in experiment [1] and in experiment [2] were 0.0141% and -32%, respectively.
Regarding `CCOC(=O)CCC(=O)N1CCC(Oc2ccc(C(F)(F)F)cn2)CC1`, the Percent Effect in experiment [1] was -1.91%; in experiment [2] it was 12.6%.
On to `CC(C)c1nc(C2CCCN2CC(=O)N2CCNC2=O)no1` (centres undefined), for which the Percent Effect in experiment [1] was 1.61%; in experiment [2], -10.5%.
In the same order, the values of `Cc1ccc(CN(CCCn2ccnc2)Cc2c[nH]cn2)s1` are -4.18% and -13.7%.
In the case of `CC(C)Cc1cc(C(=O)NCCc2ccc(S(C)(=O)=O)cc2)[nH]n1`, the Percent Effect in experiment [1] is 3.53%; in experiment [2] it was -19.9%.
For `Cc1nc(CN2CCCC2c2ccsc2)nc2ccccc12` (centres undefined), the Percent Effect is -2.75% in experiment [1] and -26.3% in experiment [2].
Turning to `CCn1cc(CN2CCCn3nc(CCC(=O)NCCO)cc3C2)cn1`, the Percent Effect in experiment [1] is 0.624%; in experiment [2], -51%.
